From PubChem BioAssay
Gli-Sufu antag – blocks Gli-Sufu signaling in a luciferase reporter | inhibition, % at 5 µM | AID 588413 | Sufu-KO-LIGHT fibroblasts, Gli luciferase reporter luminescence | actives 0.74% (n = 340,000);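 active = inhibition above about 55%, limit read from the data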
697 NFkB inh – inhibitors of the PMA/ionomycin-induced NF-kB reporter in 697 B cells. 697 B-cell NF-kB luciferase reporter, 16 h. inhibition, % at 4 µM. actives 0.33% (n = 330,000). AID 435022; in the data active = inhibition above about 35%
Jurkat NFkB inh – lowers PMA/ionomycin-induced NF-kB signal in Jurkat cells; PMA/ionomycin-induced NF-kB luciferase reporter, luminescence; inhibition, % at 4 µM; actives 0.53% (n = 330,000); in the data active = inhibition above about 50%
Shn3 3UTR inh – Schnurri-3 reporter inhibition in Clone20 osteoblasts. actives 0.52% (n = 360,000). inhibition, % at 12.5 µM. Clone20 osteoblast Shn3 3'UTR firefly luciferase, 24 h;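 active = mean inhibition of at least 75% with every replicate also reaching 75%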
aSyn UTR inh – MLPCN primary screen, SNCA 5' untranslated region. inhibition, % (tested at 7.5 µM). actives 0.82% (n = 300,000). AID 1813. alpha-synuclein 5'UTR reporter, inhibitor activity; in the data active = inhibition above about 60%;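 note: H4 neuroglioblastoma cells stably carrying SNCA 5'UTR luciferase fusion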
H9c2 TAG inh – reduces triacylglycerol accumulation in H9c2 cells. Nile Red lipid (TAG) fluorescence; cells loaded with 200 µM oleic acid. inhibition, % at 12.5 µM. actives 0.66% (n = 230,000);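 active = pattern-corrected inhibition of lipid staining of at least 50% with the nuclear-stain viability signal not falling by more than 50%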
H9c2 TAG conf – confirmation of triacylglycerol accumulation inhibitors; H9c2 lipid accumulation, Nile Red fluorescence; cells loaded with 200 µM oleic acid; actives 71% (n = 990); inhibition, % at 12.5 µM; AID 651629; shares compounds with H9c2 TAG inh;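 active = mean inhibition across replicates of 40% or more; inactive = mean inhibition below 40%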
Numbers stand for hits; i = inactive; nt = no result shown. Compounds with a hit are over-represented: about 2.3% of the library has one in this group of screens.

SMILES	Gli-Sufu antag	697 NFkB inh	Jurkat NFkB inh	Shn3 3UTR inh	aSyn UTR inh	H9c2 TAG inh	others
CCCC(=O)Nc1nn(C)c2nc3ccc(C)cc3cc12	i	i	i	i	i	nt
C=CCC[C@H](Cc1ccc(F)cc1)C(=O)OC[C@H](C)NC(=O)[C@@H](CC=C)CC(=O)N[C@H](CO)Cc1ccccc1	i	i	i	i	nt	54.6	H9c2 TAG conf=43.6
COc1ccc(NC(=O)CSc2nnc(C)n2C2CCCCC2)cc1	i	i	i	i	i	nt
Cc1ccc(N(C)S(=O)(=O)c2ccc3c(c2)CC(C)N3C(=O)C2CC2)cc1 (stereo not drawn)	i	i	i	i	i	nt
COc1ccc(CCn2c(-c3ccc(OC)cc3)nc3c(c(=O)c4ccccc4n3C)c2=O)cc1	i	i	i	i	i	i
Cc1ccc(O)c(CNCCNCc2cc(C)ccc2O)c1	i	i	i	i	i	i
C[C@H]1CN=C(N(C)C)N1CCCCc1ccccc1	i	i	i	i	nt	i
Cc1ccc(C2C(C=Nc3c(C)n(C)n(-c4ccccc4)c3=O)=C(c3ccccc3)Oc3ccccc32)cc1 (stereo not drawn)	i	i	i	i	i	68.9	H9c2 TAG conf=57.4
CCc1nn(CC(=O)NC(C)CCc2ccccc2)c(=O)c2cc3occc3n12 (stereo not drawn)	i	i	i	i	i	nt
COc1ccc(C(=O)NNC(=O)c2ccncc2)cc1[N+](=O)[O-]	i	i	i	i	i	nt
